Reference: ChEMBL document CHEMBL3988442, “University of Dundee, Small-Polar-MMV Screening Library” (2021)
For part of these data: Entries with a potency or affinity are not part of this list.

Legend:
Design in all cases: scale not given: direction of the effect not stated beside the values
[1] = target: Protein translocase subunit SecA (Escherichia coli (strain K12)) (UniProt P10408); test: Assay to Identify E. coli SecA ATPase Inhibitors; format: functional; details: 30 µM
[2] = target: T1, Ubiquitin-activating enzyme e1, putative (Leishmania donovani (strain BPK282A1)) (UniProt E9BSI1); test: Leishmania donovani Ubiquitin Activating Enzyme (LdE1); format: functional; details: 30 µM
T1 sequence (whole entry): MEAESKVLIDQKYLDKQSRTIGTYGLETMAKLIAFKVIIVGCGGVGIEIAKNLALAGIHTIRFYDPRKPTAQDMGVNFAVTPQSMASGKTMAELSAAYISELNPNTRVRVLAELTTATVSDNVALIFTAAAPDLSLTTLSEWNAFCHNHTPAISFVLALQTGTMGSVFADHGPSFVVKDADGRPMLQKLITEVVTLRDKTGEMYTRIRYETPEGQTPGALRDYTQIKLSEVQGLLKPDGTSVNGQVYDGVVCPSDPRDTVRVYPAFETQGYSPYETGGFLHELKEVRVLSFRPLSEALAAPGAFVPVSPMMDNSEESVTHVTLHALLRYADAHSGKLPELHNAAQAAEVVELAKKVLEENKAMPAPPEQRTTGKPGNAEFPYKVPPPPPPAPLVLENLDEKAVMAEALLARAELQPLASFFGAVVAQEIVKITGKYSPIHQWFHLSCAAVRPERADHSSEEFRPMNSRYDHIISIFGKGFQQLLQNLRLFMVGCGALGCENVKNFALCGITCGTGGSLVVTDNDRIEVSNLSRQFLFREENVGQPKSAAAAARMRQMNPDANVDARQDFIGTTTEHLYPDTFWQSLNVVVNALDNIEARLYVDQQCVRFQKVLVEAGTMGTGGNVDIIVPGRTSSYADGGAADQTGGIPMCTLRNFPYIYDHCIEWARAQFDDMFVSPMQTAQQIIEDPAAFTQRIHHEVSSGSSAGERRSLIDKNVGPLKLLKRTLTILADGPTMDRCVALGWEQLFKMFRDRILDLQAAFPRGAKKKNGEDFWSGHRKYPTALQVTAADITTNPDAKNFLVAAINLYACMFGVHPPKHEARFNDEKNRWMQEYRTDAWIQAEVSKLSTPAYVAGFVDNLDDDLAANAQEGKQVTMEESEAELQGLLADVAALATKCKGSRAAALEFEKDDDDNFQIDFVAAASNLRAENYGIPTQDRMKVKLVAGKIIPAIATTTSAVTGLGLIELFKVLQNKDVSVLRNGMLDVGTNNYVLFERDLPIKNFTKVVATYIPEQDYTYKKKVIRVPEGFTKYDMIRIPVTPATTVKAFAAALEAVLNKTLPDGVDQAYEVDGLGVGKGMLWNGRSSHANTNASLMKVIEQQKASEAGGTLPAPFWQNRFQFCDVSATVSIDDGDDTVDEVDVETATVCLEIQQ

[3] = target: AMP-activated protein kinase, AMPK (Homo sapiens) (UniProt P54646+O43741+P54619+Q9UGJ0+Q9Y478+Q13131+Q9UGI9); test: AMP-dependent Kinase enzyme assay. An in vitro enzyme assay that detects ADP turnover that is directly proportional to AMPK activity. This uses naive AMPK that is activated during the assay with MK-8722; format: functional; details: 30 µM
[4] = target: Sialic acid-binding Ig-like lectin 9 (Homo sapiens) (UniProt Q9Y336); test: Hs-Siglec9 ALPHAscreen SOP 20170721; details: 10 µM
Trypanosoma cruzi = test: Trypanosoma cruzi phosphomannomutase and mannose-1-phosphate guanylyltransferase assay; format: functional; details: 10 µM
[5] = target: T2, Arginase-2, mitochondrial (Homo sapiens) (UniProt P78540); test: in vitro enzyme assay to detect the production of urea directly proportional to the activity of Arginase II; format: functional; details: 33.3 µM; note: in the data most compounds retested in dose-response had high values
T2 sequence (whole entry): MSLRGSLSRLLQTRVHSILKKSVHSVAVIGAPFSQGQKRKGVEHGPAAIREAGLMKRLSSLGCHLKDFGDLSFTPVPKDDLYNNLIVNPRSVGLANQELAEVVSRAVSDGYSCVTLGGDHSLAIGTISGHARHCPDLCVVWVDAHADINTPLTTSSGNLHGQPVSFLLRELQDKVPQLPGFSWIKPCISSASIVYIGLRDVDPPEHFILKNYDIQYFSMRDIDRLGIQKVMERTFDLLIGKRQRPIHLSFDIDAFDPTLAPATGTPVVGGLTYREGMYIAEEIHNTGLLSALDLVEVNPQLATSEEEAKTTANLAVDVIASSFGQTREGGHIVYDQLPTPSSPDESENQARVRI

[6] = target: T3, Proteasome subunit beta (Trypanosoma cruzi) (UniProt O96673); test: Trypanosoma cruzi proteasome chymotrypsin-like activity (TcProtChymo) assay.; note: in the data most compounds retested in dose-response had high values; format: functional; details: 9.37 µM
T3 sequence (whole entry): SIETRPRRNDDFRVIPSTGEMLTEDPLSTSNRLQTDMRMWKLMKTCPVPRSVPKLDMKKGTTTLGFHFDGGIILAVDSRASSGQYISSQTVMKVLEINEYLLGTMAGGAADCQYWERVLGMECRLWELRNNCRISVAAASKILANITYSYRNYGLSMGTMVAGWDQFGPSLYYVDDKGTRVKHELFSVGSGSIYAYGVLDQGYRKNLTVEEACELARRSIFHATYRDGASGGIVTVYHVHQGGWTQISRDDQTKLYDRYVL

Homo sapiens = species: Homo sapiens; test: To identify inhibition of the IFN signalling (Jak-Stat) pathway via expression of an eGFP reporter gene under the control of an IFN-stimulated response element (ISRE) containing MxA promoter.; format: functional; details: 30 µM
[7] = target: T4, Tyrosyl-tRNA synthetase, putative (Trypanosoma cruzi (strain CL Brener)) (UniProt Q4DSP6); test: Trypanosoma cruzi tyrosyl tRNA synthetase (TcYRS) _High Tyrosine SOP; format: functional; details: 30 µM; note: in the data most compounds retested in dose-response had high values
T4 sequence (whole entry): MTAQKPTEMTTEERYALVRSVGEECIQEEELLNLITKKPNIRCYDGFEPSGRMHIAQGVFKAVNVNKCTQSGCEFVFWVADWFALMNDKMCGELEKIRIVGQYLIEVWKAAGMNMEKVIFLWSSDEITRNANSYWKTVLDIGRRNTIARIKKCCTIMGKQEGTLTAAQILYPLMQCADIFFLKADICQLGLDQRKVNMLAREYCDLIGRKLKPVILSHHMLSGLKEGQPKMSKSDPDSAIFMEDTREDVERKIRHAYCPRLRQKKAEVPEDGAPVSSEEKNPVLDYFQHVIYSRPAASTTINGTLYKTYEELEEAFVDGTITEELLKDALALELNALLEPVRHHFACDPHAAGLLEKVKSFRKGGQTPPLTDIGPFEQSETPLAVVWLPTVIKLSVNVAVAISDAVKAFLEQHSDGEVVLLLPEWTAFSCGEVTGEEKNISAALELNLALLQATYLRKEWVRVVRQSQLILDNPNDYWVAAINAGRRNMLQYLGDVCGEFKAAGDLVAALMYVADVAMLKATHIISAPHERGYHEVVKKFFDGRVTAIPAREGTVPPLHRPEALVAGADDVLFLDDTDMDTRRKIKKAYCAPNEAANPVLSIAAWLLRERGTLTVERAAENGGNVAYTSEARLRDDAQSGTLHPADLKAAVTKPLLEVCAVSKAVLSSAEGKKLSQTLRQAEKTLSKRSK

[8] = target: T4, Tyrosyl-tRNA synthetase, putative (Trypanosoma cruzi (strain CL Brener)); test: Trypanosoma cruzi tyrosyl tRNA synthetase (TcYRS) SOP; format: functional; details: 30 µM
[9] = target: Chromo domain-containing protein 1 (Saccharomyces cerevisiae (strain ATCC 204508 / S288c) (Baker's yeast)) (UniProt P32657); test: ScCHD-1 Enzyme Inhibition Assay; format: functional; details: 30 µM; note: in the data most compounds retested in dose-response had high values
Chromo domain-containing protein 1 (Saccharomyces cerevisiae (strain ATCC 204508 / S288c) (Baker's yeast)), sequence (P32657 whole entry, the tested form may be a part): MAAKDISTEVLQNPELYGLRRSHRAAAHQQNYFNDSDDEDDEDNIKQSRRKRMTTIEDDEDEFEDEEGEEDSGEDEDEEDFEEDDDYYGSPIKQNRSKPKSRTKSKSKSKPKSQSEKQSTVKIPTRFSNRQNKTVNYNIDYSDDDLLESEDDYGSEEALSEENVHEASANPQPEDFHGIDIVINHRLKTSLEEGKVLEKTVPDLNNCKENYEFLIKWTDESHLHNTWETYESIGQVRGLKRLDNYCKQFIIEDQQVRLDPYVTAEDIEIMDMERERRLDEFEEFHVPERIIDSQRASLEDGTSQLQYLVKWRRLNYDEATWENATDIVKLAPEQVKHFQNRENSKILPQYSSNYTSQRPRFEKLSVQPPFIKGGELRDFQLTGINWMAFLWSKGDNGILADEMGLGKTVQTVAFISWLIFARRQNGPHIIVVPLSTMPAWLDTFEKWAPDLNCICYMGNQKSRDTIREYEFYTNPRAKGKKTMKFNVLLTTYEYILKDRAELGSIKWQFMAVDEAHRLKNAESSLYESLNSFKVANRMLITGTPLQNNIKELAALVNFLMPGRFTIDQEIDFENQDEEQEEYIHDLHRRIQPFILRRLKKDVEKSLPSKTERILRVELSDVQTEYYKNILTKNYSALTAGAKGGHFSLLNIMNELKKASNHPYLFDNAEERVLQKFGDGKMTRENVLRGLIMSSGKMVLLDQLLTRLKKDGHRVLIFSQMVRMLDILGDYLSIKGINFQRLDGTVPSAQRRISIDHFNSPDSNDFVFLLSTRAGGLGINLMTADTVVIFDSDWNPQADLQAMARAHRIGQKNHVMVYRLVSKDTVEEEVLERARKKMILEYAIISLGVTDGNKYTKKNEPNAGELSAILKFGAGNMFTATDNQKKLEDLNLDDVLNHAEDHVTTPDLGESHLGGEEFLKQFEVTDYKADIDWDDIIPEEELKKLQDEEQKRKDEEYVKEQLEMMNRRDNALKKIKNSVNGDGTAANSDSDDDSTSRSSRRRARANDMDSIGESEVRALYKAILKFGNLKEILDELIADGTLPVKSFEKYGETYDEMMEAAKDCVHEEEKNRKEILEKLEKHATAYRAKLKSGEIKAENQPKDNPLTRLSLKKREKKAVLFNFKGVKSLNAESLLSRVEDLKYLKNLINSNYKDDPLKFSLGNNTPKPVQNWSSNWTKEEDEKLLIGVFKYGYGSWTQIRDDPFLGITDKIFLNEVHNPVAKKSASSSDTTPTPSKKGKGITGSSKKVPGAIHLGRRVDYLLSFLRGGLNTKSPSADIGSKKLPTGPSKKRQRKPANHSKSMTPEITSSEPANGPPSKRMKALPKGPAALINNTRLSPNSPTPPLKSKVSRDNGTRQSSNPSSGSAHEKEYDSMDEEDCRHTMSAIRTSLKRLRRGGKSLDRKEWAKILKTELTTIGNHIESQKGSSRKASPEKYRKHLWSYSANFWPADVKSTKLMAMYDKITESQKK

Protein translocase subunit SecA (Escherichia coli (strain K12)), sequence (P10408 whole entry): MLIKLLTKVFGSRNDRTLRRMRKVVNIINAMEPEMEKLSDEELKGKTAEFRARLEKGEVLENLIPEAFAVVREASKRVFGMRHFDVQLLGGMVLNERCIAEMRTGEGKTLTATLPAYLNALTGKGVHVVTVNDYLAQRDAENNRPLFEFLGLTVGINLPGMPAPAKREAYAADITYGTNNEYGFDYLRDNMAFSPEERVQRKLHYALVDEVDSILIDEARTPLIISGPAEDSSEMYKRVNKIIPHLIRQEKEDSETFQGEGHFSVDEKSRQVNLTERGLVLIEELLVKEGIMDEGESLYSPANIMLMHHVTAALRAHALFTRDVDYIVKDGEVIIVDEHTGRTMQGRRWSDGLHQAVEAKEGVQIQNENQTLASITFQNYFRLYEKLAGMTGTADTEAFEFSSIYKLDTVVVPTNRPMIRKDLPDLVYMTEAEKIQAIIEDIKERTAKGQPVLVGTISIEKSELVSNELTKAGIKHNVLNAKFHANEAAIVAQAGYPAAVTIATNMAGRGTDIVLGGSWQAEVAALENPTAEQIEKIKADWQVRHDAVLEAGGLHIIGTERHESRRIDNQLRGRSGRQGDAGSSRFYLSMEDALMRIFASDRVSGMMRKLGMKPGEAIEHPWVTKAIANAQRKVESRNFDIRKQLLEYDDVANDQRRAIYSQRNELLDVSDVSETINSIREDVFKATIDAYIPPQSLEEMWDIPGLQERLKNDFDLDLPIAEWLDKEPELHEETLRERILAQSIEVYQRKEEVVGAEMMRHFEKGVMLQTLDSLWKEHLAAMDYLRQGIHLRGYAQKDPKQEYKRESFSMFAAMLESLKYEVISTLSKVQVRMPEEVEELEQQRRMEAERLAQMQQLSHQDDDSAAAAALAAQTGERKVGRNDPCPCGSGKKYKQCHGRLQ
Sialic acid-binding Ig-like lectin 9 (Homo sapiens), sequence (Q9Y336 whole entry): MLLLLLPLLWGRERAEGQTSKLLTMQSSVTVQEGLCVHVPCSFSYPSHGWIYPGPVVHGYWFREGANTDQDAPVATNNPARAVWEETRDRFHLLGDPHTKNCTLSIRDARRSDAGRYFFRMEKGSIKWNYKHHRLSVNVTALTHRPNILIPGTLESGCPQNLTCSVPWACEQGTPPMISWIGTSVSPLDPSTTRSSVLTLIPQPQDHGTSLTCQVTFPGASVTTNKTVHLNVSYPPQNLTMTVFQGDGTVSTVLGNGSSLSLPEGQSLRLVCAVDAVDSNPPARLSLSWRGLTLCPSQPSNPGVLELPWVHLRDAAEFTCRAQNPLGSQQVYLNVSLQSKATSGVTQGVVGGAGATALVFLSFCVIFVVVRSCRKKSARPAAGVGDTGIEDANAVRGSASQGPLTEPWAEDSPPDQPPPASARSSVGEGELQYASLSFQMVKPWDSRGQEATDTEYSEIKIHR

SMILES	Percent Effect [1] [%]	Percent Effect [2] [%]	Percent Effect [3] [%]	Percent Effect [4] [%]	Percent Effect (Trypanosoma cruzi) [%]	Percent Effect [5] [%]	Percent Effect [6] [%]	Percent Effect (Homo sapiens) [%]	Percent Effect [7] [%]	Percent Effect [8] [%]	Percent Effect [9] [%]
CCCn1cc(C(=O)N(C)Cc2nc(-c3ccccn3)no2)c(C)n1	-2.06	5.33	-2.74	4.11	-2.43	4.69	18.8	17	6.01	13.6	-5.18
COc1ccc(OC)c(CN2CCCCCC2c2cccs2)c1 (stereo unspecified)	-4.16	-7.79	-2.05	-14.1	7.59	3.23	9.05	8.15	-5.29	-32	-9.84
CN(Cc1ccco1)C(=O)CN1CCCC(Cn2cncn2)C1 (stereo unspecified)	-2.53	5.26	-6.77	10.4	3.64	2.16	15	-16.1	5.42	11.1	-6.09
Cc1nc(CNCC2CCCN2c2cccnn2)no1 (stereo unspecified)	-3.3	-13	-11.2	-6.04	8.32	-6.53	15.6	-2.13	9.52	14.1	-23.1
COc1nc2c(cc1C(=O)N1C[C@H](N)C[C@H]1C(=O)NC(C)C)CCC2	-3.3	18.1	-10.6	9.06	6.51	8.83	16.3	9.52	6.32	15.4	-4.1
COCCN(C)C(=O)c1ccc(OC)cc1O	-7.04	0	0.346	2.75	-4.17	2.4	18.2	8.7	4.17	8.64	3.68
CCCS(=O)(=O)N1CCC(NC(=O)c2cc(C)c(CC)s2)CC1	-1.6	2.67	-3.07	10.4	5.94	-2.08	7.15	13.4	6.01	18.5	1.12
CO[C@@H]1CC[C@H]2[C@H]1OCCN2C(=O)c1ccc(C)o1	2.4	10.4	173	-12.1	-7.2	-11	14.1	22.1	-3.17	-1.28	-14
CCc1nc(CN2CCCN(Cc3cnn(C)c3)CC2)no1	2.29	5.48	-1.06	0.0732	-2.35	0	17.2	3.79	4.3	12.5	-13.7
Cc1cccc(Cn2c3c(ccc2=O)CCN(Cc2ccoc2)CC3)n1	-0.765	8.22	-3.21	11.9	7.54	-14	10.5	6.67	4.17	6.17	-3.8
COc1ccc(Br)c(C(=O)N2CCC(c3n[nH]c(C4CC4)n3)CC2)c1	-4.1	16.5	1.39	2.29	0.513	-3.23	11.8	4.22	4.17	25.3	-27.6
CN(C)C(=O)N1CCN(Cc2ccccc2)[C@@H]2CS(=O)(=O)C[C@@H]21	-0.429	2.7	-4.73	3.84	4.25	-1.43	10.9	4.04	7.94	17.1	-3.7
CCc1c(C(=O)NCC(=O)OCC2CC2)cnn1-c1ccc(C)cc1	-5.86	22.8	2.14	-2.84	9.54	0.38	10.7	29	6.4	24.1	-9.54
c1ccc(Cn2cccn2)c(CNCC2CNc3ccnn3C2)c1 (stereo unspecified)	-5.51	10.4	-9.17	10.9	13.5	-4.63	13.3	3.57	16.5	21.9	-11
Cc1nc(C(=O)N2CCCC(n3cncn3)C2)cs1 (stereo unspecified)	-1.23	-1.27	3.74	3.18	-0.718	2.8	4.63	-1.7	-38.5	5.06	0.874
CN(C)C(=O)CC1CC2(CCN(c3ncccn3)CC2)c2ccccc21 (stereo unspecified)	-7.49	5.41	5.36	-1.25	3.32	2.92	4.14	6.8	5.94	3.66	-4.19
Clc1ccc2oc(C3CCN(Cc4cccnc4)CC3)nc2c1	0.753	13.5	5.18	16.9	5.02	-10.5	15.5	32.2	-0.529	12.2	-6.96
Cn1nc(C2CCCN(C(=O)Cc3ccsc3)C2)c2nccnc21 (stereo unspecified)	-5.11	9.46	7.86	10.4	-5.14	-1.16	8.89	23.9	-1.07	6.49	-13.9
COc1c(C)cnc(CN2CCCCC2Cn2nc(C)nc2C)c1C (stereo unspecified)	0.617	17.7	-1.73	-6.46	2.55	5.32	14.8	4.74	14.3	26.6	-9.69
Cc1cncc(C2CCCN(C(=O)c3scnc3C)C2)n1 (stereo unspecified)	-5.85	1.35	3.8	2.37	0.395	-2.09	7.33	2.09	3.23	11.7	-22.3
CCn1nc(CC(C)C)cc1C(=O)NCCCOC	-2.12	6.94	0.357	4.91	0.291	4.86	15.8	3.12	5.26	7.69	0.96
